Compound activity deposited in PubChem by National Center for Advancing Translational Sciences (NCATS).
Most compounds without a hit are left out; they make up all but 19% or so of the library.
DT40 TDP1 CPT: qHTS for Inhibitors of human tyrosyl-DNA phosphodiesterase 1 (TDP1): qHTS in cells in presence of CPT. chicken DT40 Tdp1-/-;hTDP1 cells + 20 nM CPT, ATP luminescence, 48 h. Potency, µM (series often up to 46.2 µM), inactives show top-dose activity change, negative = growth inhibition, usual class: inhibitors. 420,000 tested, 12% active. AID 686979, 2013; note: nearly all actives have a fitted effect of over 55% in size
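Chicken DT40 Tdp1-/- cells stably complemented with human TDP1 were seeded at 400 cells/well in medium containing 20 nM camptothecin, exposed to pin-transferred compounds, and grown at 37 °C for at least 48 hr. Viability was read as ATP luminescence.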
RORg inh: qHTS for inhibitors of ROR gamma transcriptional activity; Potency, µM (doses to about 53.6 µM), for the others: top-dose activity change, negative = inhibition, usual class: inhibitors; 310,000 tested, 5.4% active; Drosophila S2 Gal4-RORgamma UAS-luciferase reporter, 20 h; AID 2551, 2010; note: nearly all actives have a fitted effect of over 60% in size
Target sequence (P51450 whole entry, looked up, the tested form may be a part): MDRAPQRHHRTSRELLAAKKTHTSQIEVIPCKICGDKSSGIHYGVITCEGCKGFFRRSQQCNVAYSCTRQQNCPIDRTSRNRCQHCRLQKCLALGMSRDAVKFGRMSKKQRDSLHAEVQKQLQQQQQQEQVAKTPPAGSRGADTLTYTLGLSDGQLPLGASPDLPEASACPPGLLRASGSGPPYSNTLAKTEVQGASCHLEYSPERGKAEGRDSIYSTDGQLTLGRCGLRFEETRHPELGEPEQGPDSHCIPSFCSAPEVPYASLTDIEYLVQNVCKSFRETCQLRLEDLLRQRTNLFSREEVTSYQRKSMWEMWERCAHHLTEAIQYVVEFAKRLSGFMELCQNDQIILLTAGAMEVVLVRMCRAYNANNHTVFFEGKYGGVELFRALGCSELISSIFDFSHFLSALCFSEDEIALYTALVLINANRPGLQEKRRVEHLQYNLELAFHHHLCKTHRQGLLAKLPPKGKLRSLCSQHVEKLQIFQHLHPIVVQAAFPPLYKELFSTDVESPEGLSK
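In this cell-based reporter format, copper sulfate (700 uM final) drives Gal4–ROR gamma fusion expression from a metallothionein promoter in Drosophila Schneider cells; compounds preincubated 1 hr, reporter read after 20 hr at ambient temperature.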
TDP1 block: qHTS Assay for Inhibitors of Tyrosyl-DNA Phosphodiesterase (TDP1); Potency, µM (doses to about 130 µM), without a hit: at the highest dose activity change, negative = inhibition, actives largely listed as inhibitors; AID 485290, 2010; recombinant TDP1, AlphaScreen DNA substrate cleavage; Tyrosyl-DNA phosphodiesterase 1 (Homo sapiens), Q9NUW8; 350,000 tested, 0.28% active; note: nearly all actives have a fitted effect of over 40% in size
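E. coli-derived human Tdp1, 1 nM final. Cpd preinc 15 min RT; substrate 15 nM final, 5 min RT; AS bead mix 10 ug/ml final, 10 min RT. Signal loss = tyrosine-FITC cleavage. No-enzyme wells = max signal.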
DT40 TDP1 no CPT: qHTS for Inhibitors of human tyrosyl-DNA phosphodiesterase 1 (TDP1): qHTS in cells in absence of CPT. DT40 Tdp1-/- hTDP1 cells, no CPT, ATP luminescence, 48 h. Potency, µM (titrated, usually from 46.2 µM), for inactives: at the highest dose activity change, negative = growth inhibition, actives largely listed as inhibitors. 420,000 tested, 15% active. AID 686978, 2013; note: nearly all actives have a fitted effect of over 55% in size
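No-CPT arm: Tdp1-/-;hTDP1 DT40 cells (400/well) plus compounds, incubated ≥48 hr at 37 °C. Readout CellTiter-Glo luminescence.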
VP16 counter: VP16 counterscreen qHTS for inhibitors of ROR gamma transcriptional activity; Drosophila S2 Gal4-VP16 UAS-luciferase, luminescence, 20 h; Potency, µM (top dose mostly 53.6 µM), for inactives: at the top dose activity, negative = inhibition, usual class: inhibitors; 310,000 tested, 3.5% active;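 note: Gal4-VP16 expression switched on by copper sulfate through the metallothionein promoter; nearly all actives have a fitted effect of over 50% in size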
Numbers without * were called inactive; u = inconclusive; x = no result given; [ ] = dose if it differs, or a comment. Calls come from the whole dose curve; as a rule, active = well fitted curve in the direction sought with a large enough effect; inconclusive = small, poorly fitted or top-dose-only effect, or another doubt; inactive = no such curve, though single readings can be large; an effect the other way counts as inactive or inconclusive. % is set by controls: 0 for no effect and ±100 for the full control effect; potency is the fitted concentration of half-maximal effect.

SMILES	DT40 TDP1 CPT	RORg inh	TDP1 block	DT40 TDP1 no CPT	VP16 counter
O=C(Nc1cc(Cl)cc(Cl)c1)c1ccc(F)c(S(=O)(=O)NCc2ccccc2Cl)c1	-99%	x	8%	10µM*	x
O=C(NCCCc1ccccc1)c1nn(-c2ccccc2)nc1CO	u	x	-12%	u	x
Cc1cccc(Nc2nc(N)nc(CSc3nccc(C)n3)n2)c1	-1%	22%	0%	-7%	14%
Cc1ccc2c(c1)c1c(c(=O)n(-c3ccccc3C)c(=O)n1Cc1ccccc1F)n2C	15µM*	x	0%	5.8µM*	x
CCOC(=O)C1=C(C)N(C[C@@H]2CC[C@@H](Cc3ccc4cc(OC)ccc4c3)O2)C(=O)NC1c1ccc(OC)cc1 (stereo not given in full)	u	x	0%[56.1 µM]	u	x
NC(=O)c1ccc[n+](CC(=O)c2ccc(NC(=O)c3ccccc3)cc2)c1	2%	19%	x	-10%	3%
COc1ccc(Nc2c(C)cccc2C)cc1	-11%	31%	5%	-11%	-28%
Cc1ccccc1Cn1c(C)c(CNCCCc2ccccc2)c(C(=O)O)c1C	u	x	10%	u	x
CCOC(=O)C1CCN(C(=O)C(CCSC)NC(=O)c2ccccc2OC)CC1 (stereo not given)	u	x	2%	u	x
O=C(Nc1ccc(Br)cn1)c1ccc2ccccc2c1	u	3%	x	15µM*	3%
C=Cc1ccc(CSc2nc(-c3ccc(C)cc3)nc3c2Cc2c(CO)cnc(C)c2O3)cc1	15µM*	x	0%	16µM*	x
CCOC(=O)C1CCCN(C(=S)Nc2cc(C)cc(C)c2)C1 (stereo not given)	-4%	11µM*	3%	5%	u
CCOc1ccccc1NC(=O)CCNC(=O)C1CCN(S(=O)(=O)c2ccccc2)CC1	-21%	x	x	-23%	x
O=C(NCc1ccccc1Cl)c1ccc(CS(=O)(=O)c2ccccc2)o1	-16%	9%	1%	-23%	5%
CC(=O)Nc1ccc(NC(=O)CSc2ncc(C(=O)Nc3ccccc3)c(=O)n2C)cc1	21µM*	x	0%	21µM*	x
Cc1ccc(C)c(C(=O)N2CCN(c3ncccn3)CC2)c1	-2%	13%	x	18%	3%
O=C(CSc1nc2ccccc2[nH]1)Nc1ccc(N2CCOCC2)cc1	12µM*	u	6%	12µM*	18%
C=CCNC(=S)N/N=C/c1ccc(C)cc1C	5.2µM*	0.45µM*	-10%	5.2µM*	u
CC(C)(C)NC(=O)NC(=O)C[n+]1ccc(Cc2ccc([N+](=O)[O-])cc2)cc1	4.1µM*	-2%	x	2.1µM*	-3%
COc1ccc(CCNC(=O)CSCc2nc(-c3cccc(C)c3)oc2C)cc1OC	21µM*	x	7%	u	x
CCN(CC)S(=O)(=O)c1cccc(-c2n[nH]c(=S)n2Cc2ccccc2)c1	-5%	u	2%	11%	-2%
CCOCCCNC(=O)c1cn(C)c2ccc(S(=O)(=O)N3CCCC3)cc2c1=O	-9%	-6%	3%	13%	-6%
CCOc1ccccc1CN1CCc2nc(Nc3ccccc3)ncc2C1	u	x	6%	u	x
COc1ccc(Cn2nnnc2C(c2ccccn2)N2CCN(c3cc(Cl)ccc3C)CC2)cc1 (stereo not given)	29µM*	9%	5%	u	-11%
Nc1nc(N)c2ncn(C3C=CC(CO)C3)c2n1 (stereo not given)	6.5µM*	x	x	9.2µM*	x
SMILES	DT40 TDP1 CPT	RORg inh	TDP1 block	DT40 TDP1 no CPT	VP16 counter
Cc1cccc(NC(=O)Cc2ccc(NC3=NC4CS(=O)(=O)CC4S3)cc2)c1 (stereo not given)	21%	-1%	x	25%	-1%
C#CCOC(=O)Nc1ccc(OCC(F)(F)F)nc1	9.2µM*	-18%	4%	7.3µM*	u
COc1ccc(COC(=O)C2=C(C)NC(=O)NC2c2ccccc2OC(C)C)cc1 (stereo not given)	-29%	16%	x	18µM*	-15%
CC1CCCC(C)N1C(=O)COc1ccccc1F (stereo not given)	10%	-1%	8%	u	7%
CCN(CC)C(=O)C1=C(C)N(Cc2ccc(OC)cc2)C(=O)C(CC(=O)NCc2cccc3ccccc23)C1 (stereo not given)	u	x	x	23µM*	x
CNc1nc(Nc2ccccc2)nc(OCC(F)(F)F)n1	-16%	27%	x	u	-3%
Cc1cccc(/C=C/c2onc(C)c2S(=O)(=O)N2CCC(C(=O)N3CCCCCC3)CC2)c1	u	-19%	4%	23µM*	-6%
CCOc1ccc(C2C(=O)N(C3CCCCC3)CC(=O)N2CCc2ccccc2)cc1OC (stereo not given)	u	x	5%	u	x
COc1ccc(-c2nnc(SC3CCOC3=O)n2C2CCCCC2)cc1OC (stereo not given)	5%	6%	4%	-8%	-1%
C=CCNc1nc(Nc2cc(Cl)ccc2OC)nc(OC)n1	1%	-10%	x	-21%	-3%
O=C(NCCN1CCN(c2ccccc2)CC1)c1cccc(Br)c1	u	11%	5%	14µM*	6%
CCN(CC)CC(=O)Nc1sc(C)cc1C(=O)c1ccccc1	u	7.1µM*	x	u	u
CC(=O)c1cc(C#N)c(SCC(=O)OC(C)C)nc1C	u	-43%	0%	u	1%[0.365 µM]
OC(c1ccc(-c2ccccc2)cc1)c1ncc(-c2ccc(F)cc2)[nH]1 (stereo not given)	29µM*	x	x	u	x
CCc1nnc(NC(=O)c2nc(S(=O)(=O)Cc3ccccc3)ncc2Cl)s1	18µM*	11µM*	3%	18µM*	8.9µM*
CC(=O)Nc1ccc(C2=NNC(=Nc3ccc(S(=O)(=O)N4CCOCC4)cc3)SC2)cc1	u	22%	5%	u	10%
CCOC(=O)c1oc2ccccc2c1NC(=O)CCl	10µM*	2%	0%	7.3µM*	6%
CCOc1ccc(OCC(=O)Nc2ccc(S(N)(=O)=O)cc2)cc1	0%	4%	1%	-8%	1%
COc1cc(-c2nc3nc(C)cc(C)n3c2Nc2ccc(Cl)cc2)ccc1O	u	x	3%	u	x
